# Among all 320,000 compounds or so, about 8,000 (2.5%) were called active. The sample holds actives, similar compounds and a random draw of the others, so the mix is not that of the screen. No stated cut-off is given here; in the data, active means activation above about 47%; inactive means the rest.
# Molecular target: Aryl hydrocarbon receptor (Homo sapiens) (UniProt P35869)
# Assay: AHR activators, primary screen, cell-based, luminescence, luciferase reporter, human (AID 2796);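 further: 0% = vehicle wells and 100% = reference agonist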
# Conditions: AHR-responsive luciferase reporter cells, at 5 µM, stronger effect = higher value
# Aryl hydrocarbon receptor (Homo sapiens), sequence (P35869 whole entry, looked up): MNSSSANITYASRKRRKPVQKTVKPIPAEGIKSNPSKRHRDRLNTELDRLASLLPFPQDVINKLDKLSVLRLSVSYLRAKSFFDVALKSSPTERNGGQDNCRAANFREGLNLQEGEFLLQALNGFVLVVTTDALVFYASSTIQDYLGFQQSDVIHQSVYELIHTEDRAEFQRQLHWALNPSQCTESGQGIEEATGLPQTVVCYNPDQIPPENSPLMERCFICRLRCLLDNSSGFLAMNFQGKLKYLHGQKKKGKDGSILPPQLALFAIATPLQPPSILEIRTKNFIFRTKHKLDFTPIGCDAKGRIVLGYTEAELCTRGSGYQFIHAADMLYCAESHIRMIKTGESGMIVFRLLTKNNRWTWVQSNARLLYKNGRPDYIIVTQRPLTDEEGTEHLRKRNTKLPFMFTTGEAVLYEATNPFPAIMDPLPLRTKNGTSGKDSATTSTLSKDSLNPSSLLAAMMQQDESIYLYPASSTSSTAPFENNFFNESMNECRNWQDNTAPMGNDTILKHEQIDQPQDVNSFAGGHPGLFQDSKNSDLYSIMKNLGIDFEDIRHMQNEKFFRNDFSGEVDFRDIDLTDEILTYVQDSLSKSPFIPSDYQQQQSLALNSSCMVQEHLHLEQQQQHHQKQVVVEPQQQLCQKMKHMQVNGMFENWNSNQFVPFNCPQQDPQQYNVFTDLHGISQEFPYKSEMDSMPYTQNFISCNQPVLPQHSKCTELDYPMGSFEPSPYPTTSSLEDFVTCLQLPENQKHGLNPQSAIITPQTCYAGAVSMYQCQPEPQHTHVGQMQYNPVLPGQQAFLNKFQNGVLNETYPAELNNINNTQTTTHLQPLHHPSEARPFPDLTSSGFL
row,SMILES,activation
1,O=S(=O)(Cc1ccccc1)c1nc2ccccc2n1Cc1ccccn1,-1.4% (inactive)
2,CCN(CC)C(=O)CC1(c2ccccc2OC)CCOC(C(C)C)C1 (stereo not given),-3.4% (inactive)
3,Cn1cccc1C(=O)NC(=O)COC(=O)Cc1coc2ccc3ccccc3c12,16.2% (inactive)
4,O=S(=O)(Nc1cc(S(=O)(=O)N2CCOCC2)ccc1N1CCCC1)c1cccs1,1.52% (inactive)
5,Cc1ccc(NC(=O)CSc2nnc(CNC(=O)c3ccccc3F)o2)cc1Cl,26.2% (inactive)
6,Cn1nnnc1SCC(=O)Nc1sccc1C(N)=O,-1.01% (inactive)
7,O=C(Cc1c(F)cccc1Cl)Nc1ncc([N+](=O)[O-])s1,48.5% (active)
8,O=c1[nH]n(-c2ccc([N+](=O)[O-])cc2)c(=O)c2ccccc12,1.45% (inactive)
9,C/C(=N/NC(=S)Nc1ccccc1)c1ccc2c(c1)OCO2,111% (active)
10,CSc1ccccc1-c1nnc(-c2ccc(Cl)cc2)o1,52.9% (active)
11,COc1c(O)cc2oc(-c3ccc(O)c(O)c3)cc(=O)c2c1O,-2.83% (inactive)
12,COCC1CCCN(Cc2nc(-c3ccc4c(c3)OCO4)no2)C1 (stereo not given),52.6% (active)
13,COc1ccc(CCNC(=O)c2ccccc2OCc2ccccc2)cc1,-0.83% (inactive)
14,COc1ccc(CC(=O)Nc2nc(-c3ccc(F)c(F)c3)cs2)cc1OC,-6.95% (inactive)
15,Cc1cccc(C)c1NC(=O)CNC(=O)c1c(C)nn(-c2ccccc2)c1C,0.83% (inactive)
16,CC(=O)N1CSCC1C(=O)O (stereo not given),0.15% (inactive)
17,CSc1ncccc1C(=O)Nc1nc2ccc(F)cc2s1,79.2% (active)
18,CCSc1ccccc1C(=O)Nc1ccc2c(c1)OCO2,80.8% (active)
19,COc1cc(CNCc2ccc3c(c2)OCO3)c([N+](=O)[O-])cc1OC,111% (active)
20,CN1C(=O)/C(=N/OC(=O)c2ccccc2Br)c2ccccc21,-2.06% (inactive)
21,CCNC(=O)c1cccc(NC(=O)C2CC(=O)N(CCc3ccccc3)C2)c1 (stereo not given),2.07% (inactive)
22,CC(OC(=O)c1c(F)cccc1F)C(=O)NCCC1=CCCCC1 (stereo not given),1.47% (inactive)
23,C/C(=N\NC(=O)C(N)=O)c1ccc2c(c1)OCCO2,3.27% (inactive)
24,CC1CC(C)(C)CC2(C1)NC(=O)N(CC(=O)Nc1nccs1)C2=O (stereo not given),2.2% (inactive)

row,SMILES,activation
1,O=C(Nc1cccc(NC(=O)c2ccccc2[N+](=O)[O-])c1)c1ccccc1Cl,8.43% (inactive)
2,COc1cccc(-c2cc(C(=O)N3CCN(c4ccccc4OC)CC3)no2)c1,2.67% (inactive)
3,Cc1noc(C)c1/C=N/Nc1ccc2ccccc2n1,83.3% (active)
4,CSc1ccccc1NC(=O)c1cc(Cl)sc1Cl,0.71% (inactive)
5,COc1ccc(N2CCN(C(=O)c3ccc(N4CCCCS4(=O)=O)cc3)CC2)cc1,1.84% (inactive)
6,Cc1cc(C)nc(NC(=O)c2cccc([N+](=O)[O-])c2)c1,40.8% (inactive)
7,O=C(Nc1ccccc1)c1ccc2nsnc2c1,60.2% (active)
8,COc1ccc(C2CC(c3cccs3)=NN2c2ccccc2)cc1 (stereo not given),3.12% (inactive)
9,CCn1c2ccccc2c2cc(NC(=O)CNC)ccc21,44.7% (inactive)
10,CC(C)n1ncc2c(C(=O)NCc3ccccc3CN(C)C)cc(C3CC3)nc21,2.81% (inactive)
11,COC(=O)[C@]1(C)N[C@H](CN(C)C(=O)c2ccc(C(C)(C)C)cc2)[C@@H]2C(=O)N(C)C(=O)[C@@H]21,0.09% (inactive)
12,COc1cccc(OC)c1C(=O)Nc1nnc(C(C)C)s1,15.7% (inactive)
13,C/C(=N\NC(=S)NCc1ccccc1)C1CCCCC1,3.74% (inactive)
14,CC(C(=O)N=Nc1c(O)n(C)c2ccc(Br)cc12)n1cnc2ccccc2c1=O (stereo not given),80% (active)
15,O=C(O)c1cccnc1NC1CCCC1,-0.53% (inactive)
16,CCn1c(SCC(=O)NC2CC2)nnc1-c1ccccc1OC,14.6% (inactive)
17,COc1ccc(CCNC(=O)COc2ccc3c(c2)OCO3)cc1,10% (inactive)
18,CCOC(=O)C1CCN(CC(=O)Nc2ccc(OC)c(S(=O)(=O)N3CCCCC3)c2)CC1,-1.58% (inactive)
19,COc1ccc2c(C)cc(SCC(=O)NCC3CCCO3)nc2c1 (stereo not given),17.6% (inactive)
20,Cc1cc(O)c(Sc2ccccc2)c(=O)o1,0.97% (inactive)
21,COc1ccc(-c2csc(Cc3nc(O)cs3)n2)cc1,47.5% (active)
22,COc1cc(/C=N/NC(=O)CNC(=O)c2ccncc2)ccc1OC(C)=O,0.59% (inactive)
23,COc1ccc(S(=O)(=O)N2CCOCC2)cc1NC(=O)CSc1ncnc2ccccc12,13.1% (inactive)
24,CC(C)Cc1nnc(NC(=O)CCC(=O)Nc2ccc3cn[nH]c3c2)s1,24.7% (inactive)

row,SMILES,activation
1,O=C(NCCCn1ccnc1)c1cc2c(s1)CCCC2,46.3% (inactive)
2,CCc1ccc(N(C(=O)c2csnn2)C(C(=O)NC2CCCCC2)c2ccncc2)cc1 (stereo not given),3.1% (inactive)
3,COc1ccc(NC(=O)c2cnc(NS(=O)(=O)c3ccccc3)nc2)cc1,-2.22% (inactive)
4,Cc1ccc(OCc2n[nH]c(=S)n2-c2ccccc2)cc1,2.23% (inactive)
5,O=C(COC(=O)c1ccc([N+](=O)[O-])cc1Cl)NC(=O)c1ccccc1,0.29% (inactive)
6,O=C(Cn1nc(Cc2cccnc2)c2ccccc2c1=O)NCC1COc2ccccc2O1 (stereo not given),0.07% (inactive)
7,O=C(Cn1nnc(N2CCCCC2)n1)c1ccc(Cl)c(Cl)c1,-3.18% (inactive)
8,C=CCn1c(=NC(=O)c2cccs2)sc2cc(NC(C)=O)ccc21,118% (active)
9,CSc1ncccc1C(=O)NC1CCCCCC1,-0.02% (inactive)
10,CC(C)OCCCNC(=S)N1CCC(C(=O)c2ccc3c(c2)OCCO3)CC1,1.57% (inactive)
11,CC(=O)Nc1ccc(S(=O)(=O)NCCC(=O)N2CCN(c3ccccc3Cl)CC2)cc1,0.74% (inactive)
12,CCc1ccc(NC(=O)c2ccc(Cn3cc([N+](=O)[O-])cn3)cc2)cc1,3.58% (inactive)
13,Cc1cc(C)c(C#N)c(Nc2cccc(Br)c2)n1,19.3% (inactive)
14,CCc1nn(CC(=O)N2CCN(c3cc(C)ccc3C)CC2)c(=O)c2cc3occc3n12,4.48% (inactive)
15,CN1CCN(/N=C/c2ccc(-c3ccc([N+](=O)[O-])cc3)o2)CC1,38.6% (inactive)
16,CCOc1cccc(C(=O)Nc2nnc(-c3cccs3)s2)c1,37.1% (inactive)
17,COc1cc2[nH]c(=S)n(Cc3ccc(C)o3)c(=O)c2cc1OC,73.8% (active)
18,O=C(CCS(=O)(=O)Cc1ccccc1)Nc1ccc2c(c1)OCCO2,3.19% (inactive)
19,COc1ccc2oc(-c3cccc(NC(=O)CSc4ccc(Cl)cc4)c3)nc2c1,28.6% (inactive)
20,O=C(CC1NCCNC1=O)Nc1ccc(Oc2ccccc2)cc1 (stereo not given),5.88% (inactive)
21,Cc1cccc(NC(=O)c2nnn(-c3cccc(C(F)(F)F)c3)c2N)c1,-4.69% (inactive)
22,CCOc1cc(-c2cc(-c3ccc(NC(C)=O)cc3)nc(N)c2C#N)ccc1O,8.37% (inactive)
23,CC1CCCCC12NC(=O)N(CC(=O)N1CCN(c3ccccc3)CC1)C2=O (stereo not given),0.1% (inactive)
24,O=C(CCNS(=O)(=O)c1ccccc1C(F)(F)F)NCc1ccc2c(c1)OCO2,4.67% (inactive)

row,SMILES,activation
1,C=CCNC(=S)N1CCc2[nH]c3ccccc3c2C1,73.6% (active)
2,Cc1cc(Nc2ccc(Cl)cc2)nc(N2CCOCC2)n1,69.5% (active)
3,CN(Cc1cccc2ncccc12)C(=O)CC1C(=O)NCCN1Cc1ccc(F)cc1 (stereo not given),-0.17% (inactive)
4,Cc1cccc(N=Nc2c(C)[nH]n(-c3ccccc3)c2=O)c1,40% (inactive)
5,c1ccc(-n2nnnc2-c2cccnc2)cc1,36.3% (inactive)
6,O=C(NCc1ccco1)c1cccn2c(=O)c3c4c(sc3nc12)CCCC4,48.2% (active)
7,Cc1csc(NC(=S)Nc2cccc(Cl)c2)n1,81.2% (active)
8,O=C(Nc1nnc(COc2ccccc2)s1)Nc1ccccc1F,10.9% (inactive)
9,O=C(Nc1cccc(S(=O)(=O)N2CCCCC2)c1)c1cncc(Br)c1,17.9% (inactive)
10,Cc1ccccc1NS(=O)(=O)CCCCC(Cl)(Cl)Cl,-0.27% (inactive)
11,CC1CCN(c2ccc([N+](=O)[O-])c(SCCO)c2)CC1,13.1% (inactive)
12,Clc1ccccc1SCc1nc2ccccc2[nH]1,-2.01% (inactive)
13,C/C(=N/NC(=O)c1ccncc1)c1ccc2c(c1)OCO2,24.8% (inactive)
14,O=C(NNc1cc(Cl)cc(Cl)c1)c1c(F)cccc1Cl,10.2% (inactive)
15,CCC1CCCCN1CCNC(=O)c1[nH]c(C)c(C(C)=O)c1C (stereo not given),1.61% (inactive)
16,CCCCCCC(=O)Nc1nc(C)c(-c2csc(Nc3cccc(OC)c3)n2)s1,34.4% (inactive)
17,COc1cccc(NC(=S)N(CCc2c(C)[nH]c3ccccc23)Cc2ccco2)c1,12% (inactive)
18,Cc1noc(C)c1NC(=O)Nc1ccc2c(c1)C(=O)N([C@H](C)CO)C[C@H](C)[C@@H](CN(C)S(=O)(=O)c1cn(C)cn1)O2,0.71% (inactive)
19,Cc1ccc(C(=O)N/C(=C\c2cn(S(=O)(=O)N(C)C)c3ccccc23)C(=O)N2CCCC2)cc1,0.25% (inactive)
20,c1c2c(cc3sc(N4CCCCC4)nc13)OCCO2,-13.2% (inactive)
21,Cn1cc(CCC(=O)NC2CC2)c2ccccc21,27.1% (inactive)
22,Cc1ccc(Cl)cc1NC(=O)C1CCCN(c2cnccn2)C1 (stereo not given),80% (active)
23,O=C(CN1C(=O)NC2(CCOc3ccccc32)C1=O)NCc1ccc(F)cc1 (stereo not given),0.77% (inactive)
